# PLK1 PBD block = blocks phosphopeptide binding to human PLK1 polo-box domain; Potency, µM, without a hit: max response, negative = inhibition, most hits filed as inhibitors; 360,000 compounds, 2.8% hits; Plk1 PBD binding of FITC phosphopeptide, fluorescence polarization; further: series mostly up to about 57 µM; nearly all actives have a fitted effect of over 65% in size
# Target sequence (P53350 whole entry, looked up, the tested form may be a part): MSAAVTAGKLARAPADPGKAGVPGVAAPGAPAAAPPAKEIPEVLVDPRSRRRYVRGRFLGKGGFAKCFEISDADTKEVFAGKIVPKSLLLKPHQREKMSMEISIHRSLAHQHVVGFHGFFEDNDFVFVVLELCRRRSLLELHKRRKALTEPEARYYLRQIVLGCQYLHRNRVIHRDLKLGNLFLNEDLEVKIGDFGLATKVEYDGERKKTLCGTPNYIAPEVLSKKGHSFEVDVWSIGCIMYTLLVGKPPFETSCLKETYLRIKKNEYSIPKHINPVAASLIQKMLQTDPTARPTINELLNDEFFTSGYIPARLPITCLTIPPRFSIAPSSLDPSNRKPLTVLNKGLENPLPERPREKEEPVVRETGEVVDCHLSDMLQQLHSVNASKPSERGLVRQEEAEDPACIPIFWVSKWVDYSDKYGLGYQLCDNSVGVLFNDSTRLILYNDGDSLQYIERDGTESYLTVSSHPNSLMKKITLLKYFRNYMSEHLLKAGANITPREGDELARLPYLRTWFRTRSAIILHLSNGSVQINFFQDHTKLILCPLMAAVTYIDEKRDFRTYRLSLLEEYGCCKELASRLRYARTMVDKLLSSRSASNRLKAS
# VDR inhibitor = blocks the human vitamin D receptor; P11473; VDR-SRC2-3 peptide fluorescence polarization, 2 h; Potency, µM, for the others: max response, negative = inhibition, hits mostly inhibitors; 400,000 compounds, 0.93% hits; AID 504847
#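 Compounds are added to VDR with labelled SRC2-3 coactivator peptide and held 2 h at room temperature. Inhibition of the VDR–peptide interaction is then read as a change in fluorescence polarization.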
# 12-LOX inh = ALOX12 (human) lipoxygenase inhibition. P18054. purified 12hLO, xylenol orange hydroperoxide absorbance. Potency, µM (series often up to 108 µM), for the others: at the highest dose activity change, negative = inhibition, most hits filed as inhibitors. 580,000 compounds, 1.1% hits
#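 Purified human 12hLO (150 nM final) in 25 mM Hepes, 0.01% Triton X-100, pH 7.0 was preincubated 15 min at room temperature with compound. Then 40 uM arachidonic acid was added, 30 min. Hydroperoxide was read by Fe-XO absorbance ratio 573/405 nm.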
# KAT2A inh = blocks human GCN5L2 histone acetyltransferase; Q92830; Potency, µM (series often up to 58.9 µM), without a hit: top-dose activity change, negative = inhibition, hits mostly inhibitors; 390,000 compounds, 0.21% hits; AID 504327; GCN5L2 HAT assay, ThioGlo1 CoA-SH fluorescence
#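 Titration-based screen in which CoA formation is detected via maleimide probe ThioGlo1 (50uM) turning fluorescent on thiol reaction; substrates H3(1-25) 75uM and acetyl-CoA 70uM, GCN5L2 20nM, 20 min incubation at room temperature.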
# * marks the source's active call; other numbers are inactive results; i = inactive; ? = inconclusive; . = no result shown; ! = not active in a repeat; [ ] = another dose, or the depositor's remark. The list is not random: actives were taken first. Their share in the collection is about 3%. The call rests on the fitted dose curve; in most records, active means well fitted curve in the direction sought with a large enough effect; inconclusive means small, poorly fitted or top-dose-only effect, or another doubt; inactive means no such curve, though single readings can be large; an effect the other way counts as inactive or inconclusive. On the % scale 0 is the no-effect control and ±100 the full control effect; potency means the concentration at half of the fitted maximal effect.
SMILES,PLK1 PBD block,VDR inhibitor,12-LOX inh,KAT2A inh
CCNc1cc(N2CCC(CCC(=O)N3CCN(c4cccc(OC)c4)CC3)CC2)ncn1,.,.,28.1%,.
COC(=O)c1c(NC(=O)/C=C/C(=O)O)sc(C)c1-c1ccc(C)c(C)c1,?,89.1µM*,-25.4%,-4.5%
CCOc1ccc(-c2ccc(/C=C3/C(=N)N4C(C)=CSC4=NC3=O)o2)c([N+](=O)[O-])c1,3.2%,?,-28.4%,-8.0%
O=[N+]([O-])c1cc(S(=O)(=O)N2CCCCCC2)ccc1F,15µM*,-18.4%,-7.3%,4.2%
Cc1ccc(CC(=S)N2CCOCC2)cc1,18.9µM*,-29.5%,?,-9.2%
O=C(CCc1ncc(-c2ccccc2F)o1)Nc1ccc(F)cc1,.,.,-15.0%,.
O=C(NCCc1csc(-c2ccccc2)n1)c1ccco1,10.6µM*,?,0.0%,?
O=C(COc1ccccc1F)Nc1cc(S(=O)(=O)Nc2cccc(Cl)c2)ccc1O,23.8µM*,-18.6%,?,0.7%
CCc1cc2c(SCC(=O)O)ncnc2s1,-9.7%,12.7%,-17.4%,-5.5%
O=C(Nc1ccc2c(c1)OCCO2)c1ccccc1F,2.99µM*,-14.8%,27.6%,-4.1%
O=C(CC(Nc1ccccc1Cl)C(=O)O)c1ccccc1 (stereo not given),-24.6%,25.1µM*,5.3%,14.3%
CCOC(=O)C1CCN(c2nc(C)cc(C)c2C#N)CC1,-3.0%,-12.4%,-2.3%,0.0%
CC(C)Oc1ccc(C(=O)NC(=S)Nc2ccc(Cl)c(C(=O)O)c2)cc1,-12.9%,14.7%,10µM*,-2.1%
CN1/C(=C\C(=O)CN2CCN(C(c3ccccc3)c3ccccc3)CC2)C(C)(C)c2ccccc21,.,.,10µM*,.
O=C(CCC(=O)Nc1ccccc1)NNS(=O)(=O)c1ccc(Cl)cc1,18.9µM*,-15.8%,?,-12.3%
CCCc1cc(=O)oc2c(CN3CCCC3)c(O)c(Cl)cc12,-9.5%,6.6%,-23.5%,?
O=C(N/N=C\c1ccc(CN(Cc2ccc(Cl)cc2)S(=O)(=O)c2ccccc2)o1)C(=O)Nc1ccc(F)cc1,26.7µM*,-22.0%,0.5%,-1.3%
O=C1CC(=O)N(Cc2ccco2)C(=O)N1,6.7µM*,?,?,-17.1%
CCc1nnc(NC(=O)c2cc(-c3ccccc3OC)on2)s1,.,.,-21.3%,.
C=CCc1ccccc1OCC(O)CN1CCN(C(=O)OCC)CC1 (stereo not given),-10.4%,-20.8%,3.3%,-3.4%
COc1ccc(-c2cc(=O)c3ccccc3o2)cc1OC,.,-26.8%,.,35.5µM*
CSc1ccc(NC(=O)Cc2cc(Cl)c3c(c2)OCCCO3)cc1,.,.,4.2%,.
Cn1cnnc1-c1ccc(NS(=O)(=O)c2ccc3c(c2)CCC3)cc1,.,.,28.2µM*,.
O=C1C(=C2CCCCC2)SC(=S)N1Cc1ccco1,21.2µM*,?,?,-7.0%
Cc1cccc(CNc2ncnc3ccc(-c4ccc5c(c4)OCCO5)cc23)c1,.,-2.5%,50.1µM*,-8.5%
SMILES,PLK1 PBD block,VDR inhibitor,12-LOX inh,KAT2A inh
COc1ccc(CCNC(=O)c2ccc3c(c2)N(Cc2ccc(F)cc2)CCS3)cc1OC,29.9µM*,?,13.4%,-13.8%
CC(C)(C)c1cc(N=Cc2ccccc2O)cc(C(C)(C)C)c1O,.,.,121.4%,.
CC(c1nc2ccccc2n1CC(=O)N(c1ccccc1)C(C)C)N1CCOCC1 (stereo not given),.,.,38.7%,.
Cc1ccc(NC(=O)CCC(=O)NNS(=O)(=O)c2ccccc2)cc1C,26.7µM*,?,5.2%,-1.7%
Cc1ccc2nc(CO[C@H]3CN(c4ccc(C#N)cn4)C[C@H]3F)[nH]c2c1,.,.,14.1µM*,.
Cc1csc(CNc2ncnc3ccc(-c4ccc5c(c4)OCCO5)cc23)c1,.,-11.0%,8.91µM*,-20.2%
COC(=O)c1ccc(CCNC(=O)c2cccc(OC)c2)cc1,.,.,6.0%,.
O=C(CSc1nc2ccccc2o1)NCC1CCCCC1,.,.,-26.7%,.
CC(=O)c1cn(CC(=O)NC2CCCCCC2)c2ccccc12,.,.,15.4%,.
N#Cc1ccc(NC(=O)NCc2ccccn2)cc1,.,.,3.0%,.
CCOC(=O)C(C)Oc1ccc2c(=O)c(Oc3cc(C)ccc3C)coc2c1 (stereo not given),.,.,0.6%,.
Cc1ccnc(NS(=O)(=O)c2ccc(NC(=O)C3COc4ccccc4O3)cc2)n1 (stereo not given),7.52µM*,?,-15.5%,-6.6%
C[n+]1cc(C(=O)N2CCCCC2)ccc1/C=C/c1c[nH]c2ccccc12,92.0%,29.2%,20µM*,-12.2%
COC(=O)c1cc2c(-c3ccccc3)c(C)c3ccccn3c-2c1C(=O)OC,-17.1%,-5.2%,1.7%,-3.7%
Brc1ccc(CSc2nc3ccccc3s2)cc1,.,.,-0.7%,.
CCOC(=O)C1CCN(c2nc(N)c3c(N)nc(SCC(=O)O)cc3c2C#N)CC1,10.6µM*,?,?,?
COc1ccc(-c2nnc(OCc3nc4ccccc4n3C)c3ccccc23)cc1,18.9µM*,?,-15.2%,-0.7%
CC1CCN(C(=S)NC(=O)c2ccc(C(C)(C)C)cc2)CC1,-1.1%,10.3%,31.6µM*,-10.2%
O=C(CSc1ncc(C(F)(F)F)cc1Cl)N1CCN(S(=O)(=O)c2ccc3ccccc3c2)CC1,23.8µM*,?,0.4%,-4.7%
COC(=O)C1=C(C(=O)OC)C(c2cc(Br)ccc2O)c2sc(=O)[nH]c2S1 (stereo not given),2.99µM*,?,44.7µM*,-2.4%
Nc1nccnc1C(=O)NCc1cccc(Cl)c1,.,.,-16.0%,.
c1ccc(Nc2ncncc2-c2ccoc2)cc1,.,56.2µM*,17.8µM*,-10.1%
CCOc1cc(C2C(C#N)=C(N)SC(N)=C2C#N)ccc1OCCN1CCOCC1,26.7µM*,?,?,-30.0%
Cc1cc(C)n2c(=O)c3ccc(Cl)cc3nc2c1C#N,-6.1%,-11.0%,?,-1.7%
Cc1cccc(N2CCN(C(=O)Cn3ncc4c5ccccc5n(C)c4c3=O)CC2)c1C,.,9.0%,-13.0%,-1.9%
SMILES,PLK1 PBD block,VDR inhibitor,12-LOX inh,KAT2A inh
CCn1nnnc1SCC(=O)c1ccc2c(c1)OCCO2,-2.4%,-1.3%,0.0%,-8.4%
COc1ccc(CCNC(=O)CSc2nc(-c3ccccc3C)nc3cc(=O)[nH]n23)cc1OC,.,.,2.3%,.
Cc1cccc(Nc2n[nH]c(=S)s2)c1C,29.9µM*,-78.1%,6.31µM*,22.4µM*
O=C(Cn1nc2c(cc1=O)CCCC2)NC1CC1,.,.,37.2%,.
CC(=O)Nc1cc(NCC(=O)NC2(C#N)CCCCC2)ccc1F,.,.,-23.0%,.
CCCn1nnnc1CN1CCCC1c1ccc(OCC)cc1 (stereo not given),.,.,-2.4%,.
Cc1nc2scc(C)n2c(=O)c1S(=O)(=O)NCC1CCN(Cc2ccc(Cl)cc2)CC1,18.9µM*,-7.6%,-1.1%,-4.7%
Cc1ccccc1CS(=O)(=O)c1cn(CC(=O)N2CCOCC2)c2ccccc12,-5.9%,-21.7%,i,-13.7%

# Screening data: PubChem BioAssay, National Center for Advancing Translational Sciences (NCATS)
